Measured values: PubChem BioAssay (EPA / NIEHS)
“And” between values parts separate entries of the source, which are not always exact repeats. Equal entries are not always repeated. More than one record can exist for a structure, and the calls need not agree. The source made the active and inactive calls. The calls were made as follows: active = hit-call score of the fitted dose curve at least 0.9, where 1 is the maximum; inactive = score below 0.9.

What was measured:
[1] = BSK_CASM3C_SRB: Viability Assessment in the BioMAP Diversity Plus: CASM3C Assay (AID 2283050); details: primary human coronary artery smooth muscle cells
[2] = read-out: Thrombomodulin, THBD (gene 7056); assay: BSK_CASM3C_Thrombomodulin: BioMAP Diversity Plus: CASM3C Assay for Thrombomodulin Biomarker Activity (AID 2283051); details: primary human coronary artery smooth muscle cells; actives raise or lower the signal;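 also: thrombomodulin protein level measured by ELISA 24 h after dosing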
[3] = read-out: Tissue Factor, F3 (gene 2152); assay: BSK_CASM3C_TissueFactor: BioMAP Diversity Plus: CASM3C Assay for Tissue Factor Biomarker Activity (AID 2283052); details: primary human coronary artery smooth muscle cells; actives raise or lower the signal;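 also: cell surface tissue factor protein level read by ELISA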
[4] = read-out: Interferon-gamma inducible Protein 10 (IP10), CXCL10 (gene 3627); assay: BSK_hDFCGF_IP10: BioMAP Diversity Plus: hDFCGF Assay for Interferon-gamma inducible Protein 10 (IP10) Biomarker Activity (AID 2283053); details: primary human foreskin fibroblasts; actives raise or lower the signal
Summary of the method: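 IP-10 levels, quantified by ELISA, are taken from human foreskin fibroblast cultures 24 h after chemical treatment, with DMSO serving as negative control and baseline for bidirectional analysis.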

[5] = read-out: Urokinase-type plasminogen activator receptor (uPAR), PLAUR (gene 5329); assay: BSK_CASM3C_uPAR: BioMAP Diversity Plus: CASM3C Assay for Urokinase-type plasminogen activator receptor (uPAR) Biomarker Activity (AID 2283054); details: primary human coronary artery smooth muscle cells; actives raise or lower the signal;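 also: cell-surface uPAR protein level quantified by ELISA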
[6] = read-out: Vascular cell adhesion molecule 1 (VCAM1), VCAM1 (gene 7412); assay: BSK_CASM3C_VCAM1: BioMAP Diversity Plus: CASM3C Assay for Vascular cell adhesion molecule 1 (VCAM1) Biomarker Activity (AID 2283055); details: primary human coronary artery smooth muscle cells; actives raise or lower the signal;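 also: VCAM-1 protein level quantified by ELISA on the cells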
[7] = read-out: Collagen III, COL3A1 (gene 1281); assay: BSK_hDFCGF_CollagenIII: BioMAP Diversity Plus: hDFCGF Assay for Collagen III Biomarker Activity (AID 2283056); details: primary human foreskin fibroblasts; actives raise or lower the signal
Summary of the method: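 hDFCGF primary human dermal fibroblasts; 24 h chemical exposure; collagen III by ELISA; bidirectional curve fit vs DMSO baseline (gain or loss of signal).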

[8] = read-out: Epidermal growth factor receptor (EGFR), EGFR (gene 1956); assay: BSK_hDFCGF_EGFR: BioMAP Diversity Plus: hDFCGF Assay for Epidermal growth factor receptor (EGFR) Biomarker Activity (AID 2283057); details: primary human foreskin fibroblasts; actives raise or lower the signal
Summary of the method: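 Measured by ELISA: EGFR levels on primary human foreskin fibroblasts 24 h after chemical treatment, analysed relative to DMSO with bidirectional fitting.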

[9] = BSK_hDFCGF_Proliferation: Cell Proliferation Assessment in the BioMAP Diversity Plus: hDFCGF Assay (AID 2283059); details: primary human foreskin fibroblasts;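 also: curves fitted for both rise and fall of signal versus DMSO baseline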
Summary of the method: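 Sub-confluent human foreskin fibroblast cultures receive test chemical […]. Relative cell number is quantified by sulforhodamine B staining (0.1%, after 10% TCA fixation) at 560 nm, with bidirectional fitting referenced to DMSO.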

[10] = read-out: Macrophage colony-stimulating factor (MCSF), CSF1 (gene 1435); assay: BSK_hDFCGF_MCSF: BioMAP Diversity Plus: hDFCGF Assay for Macrophage colony-stimulating factor (MCSF) Biomarker Activity (AID 2283060); details: primary human foreskin fibroblasts; actives raise or lower the signal
Summary of the method: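 ELISA read-out of M-CSF in human dermal foreskin fibroblast cultures, 24 h after chemical dosing; gain or loss of signal fitted bidirectionally relative to DMSO baseline.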

[11] = BSK_hDFCGF_SRB: Viability Assessment in the BioMAP Diversity Plus: hDFCGF Assay (AID 2283061); details: primary human foreskin fibroblasts;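 also: cells exposed to compound for 24 h before the read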
Summary of the method: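 Primary human foreskin fibroblasts; 24 h post-dose; fixed 10% TCA, stained 0.1% SRB, A560 read; total protein as overt cytotoxicity measure; curves fit bidirectionally vs DMSO control.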

[12] = read-out: TIMP metallopeptidase inhibitor 1 (TIMP1), TIMP1 (gene 7076); assay: BSK_hDFCGF_TIMP1: BioMAP Diversity Plus: hDFCGF Assay for TIMP metallopeptidase inhibitor 1 (TIMP1) Biomarker Activity (AID 2283062); details: primary human foreskin fibroblasts; actives raise or lower the signal
Summary of the method: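 ELISA readout of TIMP-1 from human dermal foreskin fibroblast cultures 24 h post-dosing. Curves were fitted in both directions against DMSO baseline, with SRB total-protein staining in parallel cultures as a cytotoxicity check.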

[13] = read-out: Monokine induced gamma interferon (MIG), CXCL9 (gene 4283); assay: BSK_hDFCGF_MIG: BioMAP Diversity Plus: hDFCGF Assay for Monokine induced gamma interferon (MIG) Biomarker Activity (AID 2283063); details: primary human foreskin fibroblasts; actives raise or lower the signal
Summary of the method: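 Fibroblasts (human foreskin, primary) dosed, 24 h, MIG by ELISA; fit bidirectional vs DMSO.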

[14] = read-out: Matrix Metallopeptidase 1 (MMP1), MMP1 (gene 4312); assay: BSK_hDFCGF_MMP1: BioMAP Diversity Plus: hDFCGF Assay for Matrix Metallopeptidase 1 (MMP1) Biomarker Activity (AID 2283064); details: primary human foreskin fibroblasts; actives raise or lower the signal
Summary of the method: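 Primary human foreskin fibroblasts in the hDFCGF system were dosed with test chemical, and MMP1 was measured by ELISA 24 h later. Values come from bidirectional curve fitting against the DMSO baseline.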

[15] = read-out: Vascular cell adhesion molecule 1 (VCAM1), VCAM1 (gene 7412); assay: BSK_hDFCGF_VCAM1: BioMAP Diversity Plus: hDFCGF Assay for Vascular cell adhesion molecule 1 (VCAM1) Biomarker Activity (AID 2283065); details: primary human foreskin fibroblasts; actives raise or lower the signal;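 as to AC50: VCAM-1 protein level quantified by ELISA after 24 h chemical exposure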
Summary of the method: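 ELISA read-out of VCAM-1 on human skin fibroblasts, 24 h post-dose; gain or loss of signal fitted bidirectionally against DMSO baseline.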

[16] = read-out: Plasminogen activator inhibitor-1 (PAI1), SERPINE1 (gene 5054); assay: BSK_hDFCGF_PAI1: BioMAP Diversity Plus: hDFCGF Assay for Plasminogen activator inhibitor-1 (PAI1) Biomarker Activity (AID 2283066); details: primary human foreskin fibroblasts; actives raise or lower the signal
Summary of the method: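 PAI-1 levels, determined by ELISA, served as the endpoint in human foreskin fibroblast cultures exposed to compound for 24 h, with DMSO as baseline.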

[17] = read-out: Intercellular Adhesion Molecule 1 (ICAM1), ICAM1 (gene 3383); assay: BSK_KF3CT_ICAM1: BioMAP Diversity Plus: KF3CT Assay for Intercellular Adhesion Molecule 1 (ICAM1) Biomarker Activity (AID 2283067); details: primary human keratinocytes with fibroblasts; actives raise or lower the signal
Summary of the method: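 ELISA readout of ICAM-1; KF3CT human skin co-culture (keratinocytes + foreskin fibroblasts), 24 h post-dose; gain/loss fit vs DMSO baseline.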

[18] = read-out: Interferon-gamma inducible Protein 10 (IP10), CXCL10 (gene 3627); assay: BSK_KF3CT_IP10: BioMAP Diversity Plus: KF3CT Assay for Interferon-gamma inducible Protein 10 (IP10) Biomarker Activity (AID 2283068); details: primary human keratinocytes with fibroblasts; actives raise or lower the signal
Summary of the method: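 ELISA read-out of IP-10 after 24 h chemical dosing of human skin primary co-culture (keratinocytes, foreskin fibroblasts). Gain or loss of signal relative to DMSO, bidirectional curve fit.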

[19] = BSK_KF3CT_SRB: Viability Assessment in the BioMAP Diversity Plus: KF3CT Assay (AID 2283069); details: primary human keratinocytes with fibroblasts;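 also: total protein by sulforhodamine B staining as a cytotoxicity measure; read 24 h after compound addition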
Summary of the method: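 Human primary keratinocyte plus foreskin fibroblast co-culture exposed to chemicals for 24 h. Total protein measured by 0.1% sulforhodamine B staining after 10% TCA fixation, read at 560 nm; bidirectional fitting versus DMSO baseline.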

[20] = read-out: Interleukin-8 (IL8), CXCL8 (gene 3576); assay: BSK_hDFCGF_IL8: BioMAP Diversity Plus: hDFCGF Assay for Interleukin-8 (IL8) Biomarker Activity (AID 2283058); details: primary human foreskin fibroblasts; actives raise or lower the signal
Summary of the method: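 ELISA read-out of IL-8 from primary human foreskin fibroblast cultures taken 24 h after dosing; values are bidirectional fits relative to DMSO vehicle.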

Measured: AC50

O=C(Cl)C(F)(F)C(F)(F)C(F)(F)C(F)(F)C(F)(F)C(F)(F)C(F)(F)C(F)(F)F
active: [4] 24.8 µM and 36.7 µM and 32.9 µM | [6] 30 µM | [8] 6.36 µM and 13.7 µM | [9] 49.7 µM and 49.4 µM and 49.5 µM | [11] 8.08 µM and 15.7 µM and 10.9 µM | [13] 21.7 µM and 44.1 µM and 30 µM | [15] 50.4 µM and 47.9 µM and 47 µM | [16] 47.5 µM and 48.5 µM and 54.6 µM | [18] 20.3 µM and 30 µM
inactive: [1] | [2] | [3] | [5] | [6] | [7] | [8] | [10] | [12] | [14] | [17] | [18] | [19]

FC(F)(F)C(F)(F)C(F)(F)C(F)(F)CCI
active: [13] 49.3 µM
inactive: [1] | [2] | [3] | [4] | [5] | [6] | [7] | [8] | [20] | [10] | [11] | [12] | [13] | [14] | [15] | [16] | [17] | [18] | [19]

O=C(O)C(F)(F)C(F)(F)C(F)(F)C(F)(F)C(F)(F)C(F)(F)C(F)(F)C(F)(F)C(F)(F)C(F)(F)C(F)(F)C(F)(F)C(F)(F)F
active: [4] 5.35 µM | [7] 641 nM
inactive: [1] | [2] | [3] | [4] | [5] | [6] | [7] | [8] | [9] | [10] | [11] | [12] | [13] | [14] | [15] | [16] | [17] | [18] | [19]

CCO[Si](CCC(F)(F)C(F)(F)C(F)(F)C(F)(F)C(F)(F)C(F)(F)F)(OCC)OCC
inactive: [1] | [2] | [3] | [4] | [5] | [6] | [7] | [8] | [10] | [11] | [12] | [13] | [14] | [15] | [16] | [17] | [18] | [19]
active: [3] 1.58 µM

O=C(O)C(F)(F)C(F)(F)C(F)(F)C(F)(F)C(F)(F)C(F)(F)C(F)(F)C(F)(F)C(F)(F)C(F)F
inactive: [1] | [2] | [3] | [5] | [6] | [8] | [20] | [10] | [12] | [14] | [17]
active: [4] 18.3 µM and 12.8 µM | [7] 3.34 µM and 8.08 µM | [10] 11 µM | [11] 54 µM and 7.25 µM | [13] 9.87 µM and 5.95 µM | [16] 45.6 µM and 46 µM | [18] 27.6 µM and 23.7 µM | [19] 52.4 µM and 49.3 µM

CCCCC(CC)COP(=O)(O)OCC(CC)CCCC (stereo not given)
active: [4] 24.9 µM and 28.3 µM | [6] 0.988 µM | [7] 26.9 µM and 27.5 µM | [8] 20 µM | [9] 32.9 µM and 34.6 µM | [10] 33.9 µM and 31.3 µM | [11] 30.6 µM and 29.9 µM | [12] 30.8 µM | [13] 31.6 µM | [14] 12 µM and 13.7 µM | [16] 27.5 µM and 33.5 µM | [18] 26.5 µM and 27.2 µM
inactive: [1] | [2] | [3] | [5] | [6] | [8] | [20] | [12] | [13] | [17] | [19]

CCCCOCCOCCOC(=O)CCCCC(=O)OCCOCCOCCCC
inactive: [1] | [2] | [3] | [4] | [5] | [6] | [7] | [8] | [20] | [9] | [10] | [11] | [12] | [13] | [14] | [16] | [17] | [18] | [19]

N=C(N)C(F)(F)C(F)(F)C(F)(F)C(F)(F)C(F)(F)C(F)(F)C(F)(F)F
inactive: [1] | [2] | [3] | [5] | [6] | [8] | [11] | [12] | [13] | [14] | [17] | [18] | [19]
active: [4] 42.9 µM and 50.1 µM | [7] 10.9 µM and 10.7 µM | [8] 53.9 µM | [9] 39.7 µM and 54.7 µM | [10] 40.9 µM and 37.2 µM | [11] 54.4 µM | [13] 46 µM | [15] 30 µM and 18 µM | [16] 55.3 µM and 54.2 µM

COC(=O)CCC(F)(F)C(F)(F)C(F)(F)C(F)(F)F
active: [11] 30 µM
inactive: [1] | [2] | [3] | [4] | [5] | [6] | [7] | [8] | [20] | [10] | [11] | [12] | [13] | [14] | [15] | [16] | [17] | [18] | [19]
